# PubChem BioAssay (NCI)
# Several values for one entry are separate records, joined by “and”; a condition that tells them apart may be missing. Identical values can stand only once. The panel holds about 83,000 compounds, 20% with a hit somewhere; the sample as a whole holds those more often.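 Cells were grown in 96-well plates and exposed to the test compound at a single concentration for 48 hours; results are reported as percent growth, with values below 10 considered active.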 Activity calls are given as the source filed them.
# Tested on: IGROV1 ovarian
# Assay: NCI-60 one-dose screen, 48 h (100 = growth as untreated, 0 = no growth, -100 = all killed)
# Details: 10 µM
# Protocol: Growth inhibition of the IGROV1 human tumor cell line is measured as a screen for anti-cancer activity. Cells are grown in 96 well plates and exposed to the test compound for 48 hours. Compounds are tested at a single concentration, which is 10^-5 M for most compounds. The reported endpoint is percent growth (GI% or GIPRCNT), where numbers from 0 - 100% represent growth inhibition, and numbers from -100% - 0 represent cell death. For example, a value of 40 represents 60% growth inhibition. A value of 0 means no net growth occurred over the course of the experiment. A value of -40 indicates 40% of cells at the beginning of the experiment died by the end of the experiment. A value of -100 means all cells are dead at the end of the experiment.
# NCI-60 Human Tumor Cell Lines Screen was performed using the standard one-dose NCI protocol, which is described in more detail at https://dtp.cancer.gov/discovery_development/nci-60/default.htm.
# Compounds with GIPRCNT values below 10 were considered active. Activity score was based on GIPRCNT using the following formula: […]
# Score is 0 for GIPRCNT values of 100 or above, 50 for GIPRCNT values of 0, and 100 for GIPRCNT values of -100.
row,Compound,growth
1,CC(=O)[O][Hg][c]1c(C)c(C)cc(C)c1C,-73.2% (active)
2,[O-][n+]1ccccc1S,6.4% (active)
3,C=NCC#N,110% (inactive) and 115% (inactive)
4,C[CH2][Hg][S]c1ccccc1C(=O)O,16.9% (inactive)
5,COc1cc(/C=C(/C)[N+](=O)[O-])ccc1O,26.4% (inactive) and 21.3% (inactive)
6,COc1cc(/C=C/[N+](=O)[O-])cc(Br)c1OC,1.74% (active)
7,S=C=NCCc1ccccc1,44.1% (inactive)
8,COc1cc2c(c(OC)c1OC)-c1ccc(O)c(=O)cc1[C@@H](NC(C)=O)CC2,51.9% (inactive)
9,ClCc1ccc2ccccc2n1,78.2% (inactive)
10,C/C1=C\[C@H](C)C[C@H](C)OC(=O)C[C@H](c2ccc(O)cc2)NC(=O)[C@@H](Cc2c(Br)[nH]c3ccccc23)N(C)C(=O)[C@H](C)NC(=O)[C@@H](C)C1,-79.1% (active)
11,C=C1C(=O)O[C@@H]2C[C@@H](C)[C@@H]3C=CC(=O)[C@@]3(C)[C@@H](O)[C@H]12,-90.5% (active)
12,O=[N+]([O-])/C=C/c1ccc([N+](=O)[O-])cc1,-20.2% (active) and 66.6% (inactive)
13,COC(C(=O)C(O)C(C)O)C1Cc2cc3cc(OC4CC(OC(C)=O)C(OC5CC(O)C(OC)C(C)O5)C(C)O4)cc(O)c3c(O)c2C(=O)C1OC1CC(OC2CC(OC3CC(C)(O)C(OC(=O)C(C)C)C(C)O3)C(O)C(C)O2)C(O)C(C)O1 (stereo not given),-39.4% (active)
14,C[C@@H]1C[C@@H]([C@H](O)CC2CC(=O)NC(=O)C2)C(=O)[C@@H](C)C1,11.3% (inactive)
15,COS(=O)(=O)c1ccccc1,120% (inactive)
16,NNc1ccccc1,88.4% (inactive)
17,O=C1C(=O)c2ccccc2-c2ccccc21,-61.7% (active)
18,COC(=O)C1C(O)C(C)C(O)C(C)/C=C\C=C(C)C(=O)Nc2c(C)c(OC(C)=O)c3c(c2O)C(=O)C(C)=C2OCOC(=C23)C(C)=CC(C)(O)C(O)C(C)C1O (stereo not given),58.7% (inactive)
19,NC(=O)c1cc([N+](=O)[O-])c(Cl)c([N+](=O)[O-])c1,102% (inactive)
20,CS(=N)(=O)CCC(N)C(=O)O (stereo not given),87.5% (inactive)

row,Compound,growth
1,O=[N+]([O-])c1cc[n+]([O-])c2ccccc12,-24.3% (active)
2,COc1cc([C@@H]2c3cc4c(c(O)c3C[C@H]3COC(=O)[C@@H]32)OCO4)cc(OC)c1OC,-32.1% (active)
3,CC1CCC2(OC1)OC1C(O)C3C4CCC5CC(OC6OC(CO)C(OC7OC(CO)C(O)C(OC8OCC(O)C(O)C8O)C7OC7OC(CO)C(O)C(OC8OC(CO)C(O)C(O)C8O)C7O)C(O)C6O)C(O)CC5(C)C4CCC3(C)C1C2C (stereo not given),-47.7% (active)
4,C/C(=C\c1ccc(Cl)c(Cl)c1)[N+](=O)[O-],-55.8% (active) and 111% (inactive)
5,[Cl][Hg][c]1ccc(Cl)s1,26.2% (inactive)
6,Oc1ccccc1-c1ccccc1,97.9% (inactive) and 107% (inactive)
7,Cc1cc(C(C)(C)c2ccc(O)c(C)c2)ccc1O,106% (inactive)
8,O=C(O)c1cc(Cc2ccc(O)c(C(=O)O)c2)ccc1O (tested in a mixture with another compound),-81.4% (active)
9,O=C(CBr)Nc1ccccc1,106% (inactive)
10,NC(=O)c1cc([N+](=O)[O-])c(Cl)c([N+](=O)[O-])c1Cl,27.6% (inactive)
11,COc1ccc(/C=C\[N+](=O)[O-])cc1OC,-5.78% (active) and 59.2% (inactive)
12,O=C1CCC(=O)N1SC(Cl)(Cl)Cl,92.6% (inactive)
13,CC[C@@H](C)[C@@H]1NC(=O)C(NC(=O)C(CC(C)C)N(C)C(=O)C2CCCN2C(=O)C(C)O)C(C)OC(=O)C(Cc2ccc(OC)cc2)N(C)C(=O)C2CCCN2C(=O)C(CC(C)C)NC(=O)C(C)C(=O)C(C(C)C)OC(=O)C[C@H]1O (stereo not given in full),-40.4% (active)
14,COc1ccccc1[As]=[As]c1ccccc1OC (stereo not given),-76.9% (active)
15,CCCCCCCC[N+]12CN3CN(CN(C3)C1)C2,108% (inactive)
16,CC(C)C1(NC(=O)C2CC3c4cccc5[nH]cc(c45)CC3N(C)C2)OC2(O)C3CCCN3C(=O)C(Cc3ccccc3)N2C1=O (stereo not given),108% (inactive)
17,O=[N+]([O-])/C=C/c1ccc(Cl)cc1[N+](=O)[O-],17.8% (inactive)
18,CN(C)CC1(N)C(=O)NC(=O)NC1=O,108% (inactive)
19,CN(CCCl)c1ccc(/C=C/C2=[N+](C)c3ccccc3C2(C)C)cc1,35.1% (inactive)
20,CC/C(=C/c1ccc(OC)cc1)[N+](=O)[O-],11.7% (inactive)
